Measured values taken from PubChem BioAssay.
Activity calls are given as the source filed them.

test: E. coli acrAB mutant growth effects, primary screen, E. coli filamentation inducers, strain DRC39, OD650, 48 h (AID 1179);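 further: screen aims at cell division blockers that make cells filament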; settings: E. coli DRC39 delta-acrAB growth, higher = more signal, called active from +8 up or from −8 down

Row | SMILES | z-score
1 | COCCOC(=O)N1C(=O)[C@@]2(c3ccccc31)[C@H](c1ccc(O)cc1)N1[C@H](c3ccccc3)[C@H](c3ccccc3)OC(=O)[C@H]1[C@@H]2C(=O)Nc1nc2ccccc2s1 | 1.37 (inactive)
2 | CC(C)OC(=O)C=C1C[C@@H](c2ccccn2)O[C@@H](c2ccccn2)O1 | 0.115 (inactive)
3 | COC(=O)[C@@]1(Cc2ccc(F)cc2)[C@H]2c3cc(C(=O)N(C)C)n(Cc4ccc(Cl)c(C(F)(F)F)c4)c3C[C@H]2CN1C(=O)c1ccccc1 | -0.531 (inactive)
4 | CC(C)(C)OC(=O)CC[C@]1(C(=O)N2CCOCC2)N=C(c2ccc(OCCCO)cc2)O[C@H]1c1ccccc1N=[N+]=[N-] | 0.314 (inactive)
5 | C=C(C(=O)CC[C@@H](OC(=O)c1cccnc1)c1ccccc1OCCO)C(C)C | 0.195 (inactive)
6 | NCCCCCCNC(=O)[C@@H]1C[C@@H]2C(=O)NCC(=O)N2[C@@H]1c1ccc(O)cc1 | -0.697 (inactive)
7 | CCCCCCc1nc(-c2cc(C)c(OC)c(C)c2)cc2c1[Si](C(C)C)(C(C)C)OC2 | 0.641 (inactive)
8 | C=CCOC(=O)[C@@H]1[C@H]2C(=O)O[C@H](c3ccccc3)[C@H](c3ccccc3)N2[C@H](c2ccc(OCCOC(=O)[C@H]3C[C@H]4C(=O)N5CCC[C@H]5C(=O)N4[C@H]3c3ccc(O)cc3)cc2)[C@@]12C(=O)Nc1ccc(I)cc12 | -0.743 (inactive)
9 | O=C(N1CCCCC1)[C@]1(Cc2ccccc2)N=C(c2ccc(OCCCO)cc2)O[C@@H]1c1ccccc1 | -0.829 (inactive)
10 | CCOC(=O)[C@H]1C/C=C/C[C@H](C(=O)OCC)C(=O)O[C@H]2[C@@H](OC)O[C@H](CO)[C@@H](OC(=O)c3c(OC)cccc3OC)[C@@H]2OC1=O | 0.328 (inactive)
11 | C=C(CCCC)/C(=C/C[C@H](OC(=O)c1ccncc1)c1ccccc1OCCO)c1cnc2ccccc2c1 | 0.126 (inactive)
12 | CCN(CC)c1ccc(N2CC=CC34O[C@@H]5C=CCCOC(=O)C5[C@H]3C(=O)N(CCCCCCO)[C@@H]4C2=O)cc1 (stereo not given in full) | 0.534 (inactive)
13 | COC(=O)[C@@]1(Cc2ccc(OC)cc2)[C@H]2c3cc(C(=O)N4CCCC4)n(CCN4CNCC4=O)c3C[C@H]2CN1C(=O)c1ccccc1 | -0.199 (inactive)
14 | CCC(CC)C(O)C1C=CC2C(=O)NC(=O)C2N1Nc1ccccn1 (stereo not given) | 0.333 (inactive)
15 | O=C(CS)NCCCCCCNC(=O)[C@@H]1C[C@@H]2C(=O)NCC(=O)N2[C@@H]1c1cccc(OCCO)c1 | 1.16 (inactive)

test: RPMI8226 myeloma cell viability, profiling panel, resazurin fluorescence, basal, 24 h, PK04 Diversity Set (AID 1180); settings: higher = more signal;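 further: RPMI8826 multiple myeloma cell line at 5000 cells per well; test concentration not given here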

Row | SMILES | z-score
16 | COCC(=C=CC[C@@H](O)c1cccc(OCCO)c1)C[C@@H](O)c1ccccn1 | 0.973
17 | C[C@@]1([C@@H](NC(=O)c2ccc(-c3ccccc3)cc2)c2ccc(Cl)cc2)C[C@H]1C1CCCCC1 | -6.37
18 | CCc1cccc(NC(=O)O[C@H]2[C@H](OC(=O)Nc3ccccc3-c3ccccc3)[C@@H](OC(=O)Nc3ccccc3-c3ccccc3)[C@@H](OC)O[C@@H]2CO)c1 | -5.09
19 | C=C[C@H](CO[Si](CC)(CC)CC)N(Cc1ccc(OC(C)=O)c(OC)c1)S(=O)(=O)c1ccc(Br)cc1 | -3.37
20 | C[C@H]1NC(=O)[C@@]23C(=O)N[C@@H](Cc4ccccc4)C2[C@H](C)[C@@]2(C)O[C@H]2C3/C=C/C/C=C\CNC(=O)[C@@H]2CCCN2C1=O (stereo not given in full) | 1.14
21 | CCS[C@H]1[C@@H](C(=O)O)[C@H](c2ccc(C)cc2)N(S(=O)(=O)c2ccc(C)cc2)[C@@H]1CC | -0.702
22 | COCCOC(=O)N1C(=O)[C@@]2(c3ccccc31)[C@H](C(=O)N1CCc3cc(OC)c(OC)cc3C1)[C@H]1C(=O)O[C@H](c3ccccc3)[C@H](c3ccccc3)N1[C@@H]2c1ccc(OCCO)cc1 | 0.549
23 | [N-]=[N+]=Nc1ccccc1[C@H]1OC(c2ccc(OCCCO)cc2)=N[C@@]1(CCS(=O)(=O)c1ccccc1)C(=O)NCC(O)CO (stereo not given in full) | -0.389
24 | [N-]=[N+]=NCc1ccccc1[C@@H]1OC(c2ccc(OCCCO)cc2)=N[C@]1(Cc1ccccc1)C(N)=O | -0.0348
25 | C=C(CCCC)C(=O)CC[C@@H](OC(=O)c1ccccc1-c1ccccc1C(=O)O)c1ccc(OCCO)cc1 | 0.692
26 | O=C(CS)NCCCCCCNC(=O)[C@@H]1C[C@@H]2C(=O)N[C@@H](Cc3ccccc3)C(=O)N2[C@@H]1c1cccc(OCCO)c1 | -0.549
27 | CC(C)C(O)C1C=CC2C(=O)N(c3ccccc3)C(=O)C2N1Nc1ccc([N+](=O)[O-])cc1 (stereo not given) | -0.601
28 | CC(C)N1C(=O)[C@@]2(Cc3ccccc31)c1ccccc1C(=O)N(Cc1ccccc1Cl)[C@H]2c1ccc(CO)cc1 | 1.32
29 | C=CCC(OC(C)=O)[C@@H]1[C@@H](N(Cc2cc3ccccc3o2)C(=O)c2cccc3ccccc23)c2cc(OCCCO)ccc2N1C(=O)c1ccc(-c2ccccc2)cc1 (stereo not given in full) | 0.03
30 | C=CCC(OC(C)=O)[C@@H]1[C@@H](N(Cc2ccc(-c3ccccc3)cc2)C(=O)Cc2ccc(OC)cc2)c2cc(OCCCO)ccc2N1C(=O)Cc1ccc2ccccc2c1 (stereo not given in full) | -0.798
31 | Cc1ccc(S[C@]2(C(=O)O)CC(=O)N(C(C)C)[C@@H]2c2ccc(CO)cc2I)cc1 | -1.58
32 | O=C1O[C@@H](c2ccccc2)[C@@H](c2ccccc2)N2[C@@H](c3ccccc3OCCO)[C@]3(C(=O)Nc4ccc(C#CC5=CCCCC5)cc43)[C@@H](C(=O)N3CCCCCCC3)[C@H]12 | -4.11
33 | O=C1OCCC/C=C\[C@H]2OC34C=CCN(Cc5ccccc5)C(=O)[C@H]3N(CCCO)C(=O)[C@@H]4C12 (stereo not given in full) | 1.35

Row | SMILES | z-score
34 | COC(=O)[C@@]1(Cc2ccc(OC)cc2)[C@H]2c3cc(C(=O)N(C)C)n(Cc4ccc(S(C)(=O)=O)cc4)c3C[C@H]2CN1C(=O)c1ccccc1 | 0.766
35 | CC(C)C[C@@H]1NC(=O)[C@H](C(C)C)NC(=O)[C@@]23C(=O)N[C@@H](Cc4ccccc4)C2[C@H](C)[C@@]2(C)O[C@H]2C3/C=C/CC/C=C/CNC1=O (stereo not given in full) | 0.628
36 | COCCOC(=O)N1C(=O)[C@@]2(c3ccccc31)[C@H](c1ccc(O)cc1)N1[C@H](c3ccccc3)[C@H](c3ccccc3)OC(=O)[C@H]1[C@@H]2C(=O)Nc1nc2ccccc2s1 | -0.456
37 | CC(C)OC(=O)C=C1C[C@@H](c2ccccn2)O[C@@H](c2ccccn2)O1 | -0.474
38 | COC(=O)[C@@]1(Cc2ccc(F)cc2)[C@H]2c3cc(C(=O)N(C)C)n(Cc4ccc(Cl)c(C(F)(F)F)c4)c3C[C@H]2CN1C(=O)c1ccccc1 | -3.26
39 | CC(C)(C)OC(=O)CC[C@]1(C(=O)N2CCOCC2)N=C(c2ccc(OCCCO)cc2)O[C@H]1c1ccccc1N=[N+]=[N-] | 0.187
40 | C=C(C(=O)CC[C@@H](OC(=O)c1cccnc1)c1ccccc1OCCO)C(C)C | -0.632
41 | NCCCCCCNC(=O)[C@@H]1C[C@@H]2C(=O)NCC(=O)N2[C@@H]1c1ccc(O)cc1 | 0.08
42 | CCCCCCc1nc(-c2cc(C)c(OC)c(C)c2)cc2c1[Si](C(C)C)(C(C)C)OC2 | -0.11
43 | C=CCOC(=O)[C@@H]1[C@H]2C(=O)O[C@H](c3ccccc3)[C@H](c3ccccc3)N2[C@H](c2ccc(OCCOC(=O)[C@H]3C[C@H]4C(=O)N5CCC[C@H]5C(=O)N4[C@H]3c3ccc(O)cc3)cc2)[C@@]12C(=O)Nc1ccc(I)cc12 | -0.432
44 | O=C(N1CCCCC1)[C@]1(Cc2ccccc2)N=C(c2ccc(OCCCO)cc2)O[C@@H]1c1ccccc1 | -3.93
45 | CCOC(=O)[C@H]1C/C=C/C[C@H](C(=O)OCC)C(=O)O[C@H]2[C@@H](OC)O[C@H](CO)[C@@H](OC(=O)c3c(OC)cccc3OC)[C@@H]2OC1=O | -3.51
46 | C=C(CCCC)/C(=C/C[C@H](OC(=O)c1ccncc1)c1ccccc1OCCO)c1cnc2ccccc2c1 | -0.64
47 | CCN(CC)c1ccc(N2CC=CC34O[C@@H]5C=CCCOC(=O)C5[C@H]3C(=O)N(CCCCCCO)[C@@H]4C2=O)cc1 (stereo not given in full) | 1.04
48 | COC(=O)[C@@]1(Cc2ccc(OC)cc2)[C@H]2c3cc(C(=O)N4CCCC4)n(CCN4CNCC4=O)c3C[C@H]2CN1C(=O)c1ccccc1 | 0.0221
49 | CCC(CC)C(O)C1C=CC2C(=O)NC(=O)C2N1Nc1ccccn1 (stereo not given) | -1.11
50 | O=C(CS)NCCCCCCNC(=O)[C@@H]1C[C@@H]2C(=O)NCC(=O)N2[C@@H]1c1cccc(OCCO)c1 | -0.252
